About 2,700 (4%) of roughly 68,000 compounds showed an effect of 50% or more. This excerpt belongs to a sample that is enriched for strong results.
What follows are compounds tested on Plasmodium berghei (assay: Screen against P. berghei liver stage (PbLuc), transformed with Luciferase, at 2uM). Settings: tested at 2 uM.
Assay type: functional, HepG2

Compound	INHIBITION
Cc1ccc(-c2nnc(CNCCn3cccn3)o2)cc1	-9.22%
O=C(Cc1ccc2c(c1)OCO2)N1CCCN(c2ccccc2)CC1	-50.86%
O=C(O)CCC(=O)N1CCN(CC2CC2)c2ncccc2C1	18.6%
O=C(COCCOc1ccccc1)N1CCCC(n2ccnc2)C1 (stereo not given)	29.12%
COC(=O)c1ccc(CN2CCC(c3n[nH]c(C)n3)CC2)s1	-54.89%
O=C1CCCc2[nH]c(=O)c(C(=O)N(CC3CCCCC3)C3CC3)cc21	67.44%
CSCC(C)(O)CNS(=O)(=O)c1ccc(Br)cc1 (stereo not given)	9.27%
CC(C)CN1CCCn2nc(CNC(=O)Cc3cccc(O)c3)cc2C1	49.95%
c1csc(N2CCN(c3ncnc4sccc34)CC2)n1	16.93%
COc1c(CNCCC(=O)NC2CCCCC2)c(C(C)C)nn1C	64.16%
O=C(COCC(=O)N1CCCCCC1)NCc1cccc(Br)c1	50.97%
CCc1nnc(CN(CC)C(=O)C2CC(=O)N(C3CC3)C2)o1 (stereo not given)	10.02%
CCN1CCCC1CNCc1cc2cc(OC)ccc2[nH]c1=O (stereo not given)	42.49%
CCC(C)N(CCOC)Cc1nc2c(cnn2C)c(=O)[nH]1 (stereo not given)	29.19%
Cc1ccc(-c2cnn(CC(=O)NC(C)C)c2)cc1	72.31%
CC1(C)Oc2ccc(NC(=O)c3ccc(=O)[nH]n3)cc2O1	10.43%
COc1ccnc(N2C[C@H]3CC[C@@H](C2)N(CC2CCC2)C3=O)n1	-24.7%
O=C1CCC(c2ccccc2)(c2ccccc2)CN1CCO	22%
COCc1ccccc1C(=O)N1CCCC(n2nc(C)cc2C)C1 (stereo not given)	21.91%
Nc1ncccc1CN1CCCn2nc(CCC(=O)NC3CC3)cc2C1	26.82%
CC[C@H]1CN(S(=O)(=O)c2ccc(OC)cc2)CC[C@H]1CC(=O)O	45.73%
CN(CCc1ccccn1)Cc1nccn1Cc1ccccc1	-9.98%
O=C(C1=CCCC1)N1CCC[C@]2(C[C@@H](OCc3ccccn3)CO2)C1	3.72%
CC(C(=O)N1CCCC1)N1CCC(c2nccn2CC2CCC2)CC1 (stereo not given)	-19.54%
c1ccc(COC[C@H]2CC[C@H]3[C@H](CCN3Cc3ccccn3)O2)nc1	4.54%
O=C(CCC1CCN(C2CSCCSC2)CC1)NCC1CCCO1 (stereo not given)	-15.37%
CS(=O)(=O)N1CCC2(CC1)CC(NCc1ccco1)c1ccccc12 (stereo not given)	-9.53%

Compound	INHIBITION
Cc1ccc(-c2ncc(C(=O)N3CCCN4CCC[C@H]4C3)c(O)n2)cc1	32.26%
CN1CCC(Cc2noc(CCc3nc4ccccc4nc3O)n2)CC1	-14%
CCN1C[C@H]2C3(CCN(C(C)=O)CC3)CC[C@@]2(C(=O)N(C)C)C1	17.47%
Cc1cc(NS(=O)(=O)c2cccs2)ccc1-n1cccc1C(=O)O	50.17%
CN(C)C(CNC(=O)NCc1cc[nH]n1)c1ccco1 (stereo not given)	53.61%
Cc1nccc(C2CCCCN2Cc2cccc(F)c2)n1 (stereo not given)	94.5%
CC(=O)c1cccc(NC(=O)CCn2nc(-c3cccs3)oc2=O)c1	15.28%
Cc1c(-c2nc(-c3cccc(CN4CCOCC4)c3)no2)cnn1C	35.56%
CCc1nnc(CNC(=O)CCC2CCCN(C)C2)s1 (stereo not given)	52.47%
Cc1ncc(CN2CCOC(CNc3cccnn3)C2)s1 (stereo not given)	58.05%
O=S1(=O)NC(C2CCN(Cc3ccccn3)CC2)Nc2ccccc21 (stereo not given)	30.31%
CCCN1CCC(c2nc3ccc(C)cn3n2)CC1	20.01%
COCCc1noc(-c2ccc(=O)[nH]c2)n1	-18.6%
CCO[C@@H]1CCN(C(=O)N(C)C)[C@@H]1Cc1cnn(C)c1	63.84%
CN(C)C(=O)CNC(=O)c1nc(C2CC2)n(-c2ccccc2Cl)n1	65.76%
CCN(Cc1ccncc1)CC1(O)CCN(C(=O)c2cnn(C)c2)C1 (stereo not given)	52.82%
CCS(=O)(=O)N1CCC2(CC1)CC(COC)N(c1ncccn1)C2 (stereo not given)	28.45%
CCN1CCC12CCN(C(=O)c1ccsc1)C2 (stereo not given)	13.75%
COc1cc2c(cc1CN1CCc3sccc3C1C)OCO2 (stereo not given)	59.65%
CC(CNC(=O)c1nnn(-c2ccccc2)c1C(F)(F)F)N(C)C (stereo not given)	-10.14%
CCCS(=O)(=O)NC(=O)c1cc(C)n(-c2ccccc2)n1	-1.29%
O=C(C1CCCC1)N1CCC2(CC1)COCCN2CC1CC1	-11.91%
O=C(N1CCCC1)N1CCC2(CC1)CN(c1cccnc1)C(=O)CO2	39.86%
CN(CC(=O)NCc1ccccn1)C1CCCN(c2cccnn2)C1 (stereo not given)	-117.12%
CC(C)CN1CCC(NCCNc2cccnc2)CC1	2.06%
O=C(N1CCCC1)N1CCN(CC2CC2)c2ncccc2C1	-3.08%
COC(=O)[C@H]1CN(C(C)=O)CCN1C(C)=O	56.21%

Compound	INHIBITION
CCCc1ccc(CN2CCC3(CCC(=O)N(CCCOC)C3)CC2)o1	-26.08%
CCC(C)C(=O)NCc1cccc(OCCN(C)C2CCOCC2)c1 (stereo not given)	-13.37%
CC(c1nc(C2CC2)no1)N1CCc2c(ncn2C2CC2)C1 (stereo not given)	-40.15%
Cc1nc(CNC2CCN(Cc3ccccc3)C2)sc1C (stereo not given)	36.28%
CCOC1CC2(CCN(Cc3nccn3C)CC2)C1	16.98%
FC(F)(F)c1nc(NC2CCc3ncnn3C2)c2ccccc2n1 (stereo not given)	-8.8%
CCN1CCN(C)C(=O)C12CCN(Cc1csc(C)n1)CC2	-66.6%
CN(C)C(=O)c1c[nH]nc1C1CCN(S(=O)(=O)c2cccc(Cl)c2)CC1	13.02%
CC(=O)N1CC2(CCN(C(=O)c3ccoc3)C2)C1	67.62%
NC(=O)C1CCN(C(=O)NCc2ccccc2-n2cccn2)C1 (stereo not given)	32.41%
Cc1nc(COC[C@]23COC[C@H]2CN(Cc2ccoc2)C3)cs1	18.57%
CN(C)Cc1nnc2n1CCN(Cc1ccccn1)CC2	-16.67%
COCCCN1CCN(c2ncnc3nc(C)cc(C)c23)CC1	19.27%
COc1ccc2[nH]cc(-c3ccnc(NC4CCCC4)n3)c2c1	-4.95%
O=C1CN([C@@H]2CC[C@@H](NS(=O)(=O)c3ccc(F)cc3)[C@H]2O)CCN1	22.95%
CC(Cc1ccc2c(c1)OCO2)c1cn(CCc2c[nH]cn2)nn1 (stereo not given)	46.58%
COc1ccc(C2=Nn3c(CN)nnc3-c3ccccc3C2)cc1	42.64%
Cc1ccc(-c2cn(C3CCN(C(=O)[C@H]4CCCO4)CC3)nn2)cc1	74.44%
Cc1csc(N2CCN(Cc3nnsc3Cl)CC2C)n1 (stereo not given)	-39.79%
O=C(NCCc1nnc2n1CCC2)NCC1(c2ccc(F)cc2)CC1	81.42%
Cc1ccc(CN2CC[C@H](O)[C@@H](n3ccc(=O)[nH]c3=O)CC2)cc1	29.89%
COC(=O)C1CCN(C(=O)c2nnc3ccc(Cl)cc3n2)CC1	24.52%
O=C(NCc1nnc2n1CCCCC2)N1CCC2(CCCCC2)C1	55.36%
CCOC(=O)c1n[nH]cc1CN1CCOC(Cc2ccc(F)cc2)C1 (stereo not given)	-142.94%
O=C(c1cnc(-c2cnccn2)s1)N1CCCC(n2cccn2)C1 (stereo not given)	35.65%
CNS(=O)(=O)CCCN1CCCCCC1c1ccc(C)o1 (stereo not given)	60.13%
CC1=Nc2c(c(=O)[nH]n2C(C)C)C(c2ccsc2)S1 (stereo not given)	14.2%

Compound	INHIBITION
Cn1cccc1C(=O)NC[C@H]1C[C@@H]2CN(C(=O)c3ccco3)C[C@@H]2O1	6.8%
Nc1ncccc1C(=O)NCc1cccc(Br)c1	-3.16%
O=C(Nc1nc2c(s1)CN(S(=O)(=O)C1CC1)CC2)Nc1ccccc1F	47.9%
O=S(=O)(C1CC1)N1C[C@H](Oc2ccccn2)[C@H]2OCCC[C@H]21	17.77%
Cc1cccc(C)c1OCC(=O)N1CCOCC1c1ncon1 (stereo not given)	29.54%
CC(=O)NC(C(=O)N(C)Cc1nnc2n1CCC2)C(C)C (stereo not given)	-63.33%
Cc1cccc(CCC(=O)N2CCOCC2c2c(C)n[nH]c2C)c1 (stereo not given)	74.35%
Cn1cc(N2CCC3(CCCN(Cc4ccc(F)cc4)C3)C2=O)cn1 (stereo not given)	51.26%
CN1CC2(CCCN(Cc3nnc(-c4ccccc4)o3)CC2)OC1=O (stereo not given)	-16.62%
Cc1ccc2c(c1)c(CNC(=O)C1CCN(C(=O)C3CC3)CC1)nn2C	-13.72%
O=C(c1ccc(S(=O)(=O)N2CCSCC2)cc1)N1CCC(O)C1 (stereo not given)	-57.76%
COC(=O)c1ccc(CNCc2cn(C)nc2C)cc1	14.26%
COc1ccccc1CC1CCCN(C(=O)c2cn[nH]c2C)C1 (stereo not given)	-62.85%
Cn1nc(Br)c2c(NCCCS(N)(=O)=O)ncnc21	-5.61%
CCn1cc(Cl)c(C(=O)Nc2ccc3c(c2)C(C)(C)C(=O)N3C)n1	14.61%
CCCS(=O)(=O)N1CCN(c2ccc3nnc(CC)n3n2)CC1	8.76%
CCCNC(=O)C1CCN(Cc2csc(CC)n2)CC1	36.64%
COc1cc(CN(C)C(=O)NCCC(=O)NC2CCCC2)ccc1SC	49.88%
Cc1cccc(C)c1OC1CN(C(=O)C2CCCN(C(=O)N(C)C)C2)C1 (stereo not given)	10.04%
CCCOc1ccc(CC2=NC(C)(CO)CO2)cc1 (stereo not given)	-27.61%
COc1ccc(C)cc1Nc1nc2c(C)nn(C)c2c(=O)n1C	-103.52%
CSC1=Nc2c(cnn2-c2ccc(C)cc2)C2=NCCCN12	44.7%
CN(C(=O)CC1=CCCCC1)C1CCCN(CCc2ccccc2)C1 (stereo not given)	73.01%
Cc1cnn(C2CCCN(C(=O)c3ccc(O)nc3)C2)c1 (stereo not given)	45.83%

Source: ChEMBL document CHEMBL4513216, “Probing the Open Global Health Chemical Diversity Library for Multistage-Active Starting Points for Next-Generation Antimalarials” (ACS Infect Dis, 2020)
